Reference: PubChem BioAssay (Tox21)
The source made the active and inactive calls. Calls follow the shape of the dose curve; as a rule, active = well fitted curve in the direction sought with a large enough effect in the repeat runs; inconclusive = weak or mixed curves; inactive = flat fitted curve, though single readings scatter.

Columns and labels:
[1] = qHTS assay to test for compound auto fluorescence at 535 nm (green) in HEK293 cells (AID 720680)
[2] = qHTS assay to test for compound auto fluorescence at 460 nm (blue) in HEK293 cell free culture (AID 720681)
Procedure, shortened: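 Compounds were added to cell-free DMEM with 10% FBS and fluorescence read directly. The blue channel used 405 nm excitation and 460 nm emission, with triamterene as the reference fluorophore.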

[3] = qHTS assay to test for compound auto fluorescence at 535 nm (green) in HEK293 cell free culture (AID 720682)
Procedure, shortened: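 DMEM + 10% FBS, cell-free; cpd or DMSO pinned in; Ex485/Em535 read; output as fluorescein-equivalent signal.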

[4] = qHTS assay to test for compound auto fluorescence at 590 nm (red) in HEK293 cell free culture (AID 720683)
Procedure, shortened: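 Cell-free wells of DMEM with 10% FBS received compound, and intrinsic fluorescence was read at excitation/emission 540/590 nm. Values expressed as equivalence to Rose Bengal sodium.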

[5] = qHTS assay to test for compound auto fluorescence at 590 nm (red) in HepG2 cell free culture (AID 720684)
Procedure, shortened: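 Compound was pinned into wells holding MEM with 10% FBS and no cells, and red fluorescence was read at Ex/Em 540/590 nm. Signal is expressed as auto fluorescence equivalency relative to Rose Bengal sodium.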

[6] = qHTS assay to test for compound auto fluorescence at 460 nm (blue) in HepG2 cell free culture (AID 720685)
Procedure, shortened: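 Compound (23 nL) or DMSO pinned into cell-free MEM with 10% FBS; blue fluorescence read at 405/460 nm excitation/emission, expressed as auto-fluorescence equivalency to triamterene.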

[7] = qHTS assay to test for compound auto fluorescence at 535 nm (green) in HepG2 cell free culture (AID 720686)
[8] = qHTS assay to test for compound auto fluorescence at 460 nm (blue) in HepG2 cells (AID 720687)
Procedure, shortened: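 HepG2 cells in MEM with 10% FBS, attached overnight at 37 C, were exposed to compound or DMSO for 1 hr at 37 C, 5% CO2. Blue fluorescence was read at 405/460 nm, with triamterene as reference fluorophore.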

Measured: Potency

c1ccc2ccccc2c1
inactive: all assays above

CC1(C)O[C@@H]2C[C@H]3[C@@H]4C[C@H](F)C5=CC(=O)CC[C@]5(C)[C@H]4[C@@H](O)C[C@]3(C)[C@]2(C(=O)CO)O1
inactive: all assays above

O=S(=O)(Oc1ccc(Cl)cc1Cl)c1ccccc1
inactive: all assays above

OC[C@@H](O)[C@H](O)[C@H](O)[C@@H](O)CO
inactive: all assays above

Oc1ccc(OCc2ccccc2)cc1
inactive: all assays above

Nc1c(S(=O)(=O)O)cc(Br)c2c1C(=O)c1ccccc1C2=O
inactive: all assays above

CC1Cc2ccccc2N1NC(=O)c1ccc(Cl)c(S(N)(=O)=O)c1 (stereo not given)
inactive: all assays above

CN(CCOc1ccc(CC2SC(=O)NC2=O)cc1)c1ccccn1 (stereo not given)
inactive: all assays above

S=c1nc[nH]c2nc[nH]c12
inactive: all assays above

CC1(C)CC(N=C=O)CC(C)(CN=C=O)C1 (stereo not given)
inactive: all assays above

C/C=C(C)/C=C/C=C(C)C
inactive: all assays above

C[C@@H](O)[C@H]1C(=O)N2C(C(=O)O)=C(S[C@@H]3CN[C@H](C(=O)N(C)C)C3)[C@H](C)[C@H]12
inactive: all assays above

NCCc1ccc(O)c(O)c1
inactive: all assays above

COC(=O)c1ccc(C(=O)OC)cc1
inactive: all assays above

CC(C)(C)C(=O)C1C(=O)c2ccccc2C1=O
inactive: all assays above

O=[N+]([O-])c1cccc(Cl)c1
inactive: all assays above

O=[N+]([O-])c1cc(N(CCO)CCO)ccc1NCCO
inactive: all assays above

c1ccc2[nH]cnc2c1
inactive: all assays above

O=C(Oc1ccccc1)c1ccc(O)cc1
inactive: all assays above

CC(=O)CCc1ccccc1
inactive: all assays above

CC1=C(/C=C/C(C)=C/C=C/C(C)=C/CO)C(C)(C)CCC1
inactive: all assays above

C=CC(=O)OCCCCCCCC(C)C
inactive: all assays above

COC(=O)c1ccccc1O
inactive: all assays above

CNC[C@H](O)[C@@H](O)[C@H](O)[C@H](O)CO
inactive: all assays above

CS(=O)(=O)Nc1ccc([N+](=O)[O-])cc1Oc1ccccc1
inactive: all assays above

CC(C)n1c(/C=C/[C@@H](O)C[C@@H](O)CC(=O)O)c(-c2ccc(F)cc2)c2ccccc21
inactive: all assays above

CCCCC/C=C\C/C=C\CCCCCCCC(=O)OC
inactive: all assays above

Oc1ccc2ccccc2c1N=Nc1ccccc1
inactive: all assays above

CCCCC(CC)COC(=O)/C=C\C(=O)OCC(CC)CCCC (stereo not given)
inactive: all assays above

COC(=O)Nc1nc2ccc(Sc3ccccc3)cc2[nH]1
inactive: all assays above
